Measurements from PubChem BioAssay (NCATS).
Inconclusive results are not listed. A call without a number means that no potency is given here. The source made the active and inactive calls. Calls follow the shape of the dose curve; as a rule, active = well fitted inhibition curve with a large enough effect; inconclusive = small, poorly fitted or top-dose-only effect; inactive = no such curve, though single readings can be large or run the other way.

target: Retinal dehydrogenase 2 (Homo sapiens) (UniProt O94788); test: qHTS for Inhibitors of the Aldehyde Dehydrogenase Family (ALDH1A2) Confirmation screens (AID 2061314); settings: ALDH1A2 enzyme inhibition qHTS confirmation; series mostly up to 45.9 µM; also: nearly all actives have a fitted effect of over 65% in size
Potency is read from the fitted curve at half-maximal effect.

SMILES	Potency
O=S1(=O)N=C(Sc2cccc3cccnc23)c2ccccc21	inactive
CCOc1ccc(C(=O)N2CCN(Cc3cc(=O)n4nc(-c5cccc(OC)c5)sc4n3)CC2)cc1	inactive
Cc1noc(Nc2sc3c(c2-c2nc4ccccc4s2)CCNC3)n1	25.2 µM (active)
Cn1nnnc1Sc1ncnc2scc(I)c12	inactive
O=C(CN(Cc1cccc2ccccc12)C1CC1)Nc1ccc(N2CCOCC2)cc1	11.3 µM (active)
Cc1ccc(CN(C)c2ncnc3ccc(-c4ccc(CO)o4)cc23)o1	11.3 µM (active)
O=C(O)C1NCc2[nH]cnc2C1c1ccccc1 (configuration not stated)	4 µM (active)
OCc1ccc(-c2ccc3ncnc(NCc4nccs4)c3c2)o1	14.2 µM (active)
Cc1ccc(-c2nc3ccccc3s2)cc1NC(=O)c1ccc(-c2cccc(Cl)c2)o1	22.5 µM (active)
Cc1c(C(=O)OCc2ccco2)[nH]c2c1C(=O)CC(c1ccco1)C2 (configuration not stated)	3.18 µM (active)
CCOC(=O)c1c(-c2ccc(C)o2)csc1NC(=O)CSc1nnnn1-c1ccccc1	5.04 µM (active)
Nc1c(-c2ccccc2)cc[nH]c1=O	0.159 µM (active)
CC(=O)Nc1sc2c(c1-c1nc3ccccc3s1)CCN(C1COC1)C2	14.2 µM (active)
O=C1COc2cc([S+](=O)([O-])Nc3ccc(Cl)c(Cl)c3)c(Cl)cc2N1	14.2 µM (active)
CN(C)C(=O)c1ccc(-c2cc[nH]c(=O)c2N)cc1	0.4 µM (active)
O=[N+]([O-])c1cc(C(F)(F)F)ccc1N1CCN(C(=S)Nc2cc(Cl)ccn2)CC1	14.2 µM (active)
O=C(c1ccccc1O)N(Cc1ccco1)Cc1cccs1	22.5 µM (active)
Cc1csc(CNc2ncnc3ccc(-c4ccc(C(C)O)o4)cc23)n1 (configuration not stated)	5.65 µM (active)

target: Retinaldehyde dehydrogenase 3 (Homo sapiens) (UniProt P47895); test: qHTS for Inhibitors of the Aldehyde Dehydrogenase Family (ALDH1A3) Primary screen (AID 2061315); settings: ALDH inhibition qHTS; series mostly up to 56 µM

SMILES	Potency
CC(=O)N1CCN(c2cccc(Nc3nn4c(=O)c5ccccc5nc4s3)c2)CC1	inactive
CNc1cccc(S(=O)(=O)N2CCCN(S(=O)(=O)c3ccc4c(c3)OCCO4)CC2)c1	inactive
Cc1ccc(NS(=O)(=O)c2ccc3c(c2)CCO3)cc1C	inactive
O=C(O)c1ccc(CSc2nnc(-c3cccc([S+](=O)([O-])N4CCCC4)c3)n2-c2ccccc2)cc1	inactive
CCC/C=C/c1cc2c(C=O)c(O)c(CC=C(C)C)cc2o1	inactive
O=S1(=O)N=C(Sc2cccc3cccnc23)c2ccccc21	inactive
COc1ccc(-c2ccc3ncnc(NCc4cccs4)c3c2)cc1OC	inactive
O=C(O)c1ccc(O)c2ncc(-c3ccc(N4CCOCC4)cc3)cc12	inactive
Cc1noc(Nc2sc3c(c2-c2nc4ccccc4s2)CCNC3)n1	inactive
COc1cc(-c2ccc3ncnc(NCc4cccs4)c3c2)cc(OC)c1OC	inactive
Cn1nnnc1Sc1ncnc2scc(I)c12	inactive
COc1ccnc(CS(=O)c2nc3cc(OC(F)F)ccc3[nH]2)c1OC (configuration not stated)	31.6 µM (active)
O=C(Cc1ccc(Cl)c(Cl)c1)Nc1ccc(S(=O)(=O)Nc2cccc(O)c2)cc1	inactive
FC(F)(F)c1ccccc1-c1nc(NCc2ccc(-c3ccc4c(c3)OCCO4)cc2)c2ccccc2n1	inactive
O=C(CN(Cc1cccc2ccccc12)C1CC1)Nc1ccc(N2CCOCC2)cc1	inactive
Cc1ccc(CN(C)c2ncnc3ccc(-c4ccc(CO)o4)cc23)o1	inactive
O=C(O)C1NCc2[nH]cnc2C1c1ccccc1 (configuration not stated)	inactive
COc1ccc(Cn2c(C)nnc2-c2cnn(C)c2N)cc1OC	inactive
OCc1ccc(-c2ccc3ncnc(NCc4nccs4)c3c2)o1	inactive
Cc1cc(C)nc(NC(=S)N2CCN(c3ccc(Cl)nn3)CC2)c1	inactive

SMILES	Potency
Cn1c2cc([N+](=O)[O-])sc2c2cnn(Cc3ccccc3F)c(=O)c21	inactive
Clc1nc(CN2CCOCC2)nc2sc3c(c12)CCC3	inactive
Cc1ccc(-c2nc3ccccc3s2)cc1NC(=O)c1ccc(-c2cccc(Cl)c2)o1	inactive
Cc1c(C(=O)OCc2ccco2)[nH]c2c1C(=O)CC(c1ccco1)C2 (configuration not stated)	inactive
CCOC(=O)c1c(-c2ccc(C)o2)csc1NC(=O)CSc1nnnn1-c1ccccc1	inactive
O=C(NCc1nnc(C(=O)Nc2ccc(C(F)(F)F)cc2Cl)o1)c1ccccc1	inactive
Nc1c(-c2ccccc2)cc[nH]c1=O	inactive
Cc1ccnc(NC(=S)N2CCN(c3cccc(C(F)(F)F)c3)CC2)n1	inactive
Cc1ccc(C)c(SC2=N[S+](=O)([O-])c3cc(C(=O)Nc4ccc5ncccc5c4)ccc32)c1	inactive
Oc1ccc(CNc2ccc(F)cc2Cl)c2cccnc12	inactive
CC(=O)Nc1sc2c(c1-c1nc3ccccc3s1)CCN(C1COC1)C2	inactive
O=C1COc2cc([S+](=O)([O-])Nc3ccc(Cl)c(Cl)c3)c(Cl)cc2N1	inactive
CN(C)C(=O)c1ccc(-c2cc[nH]c(=O)c2N)cc1	inactive
Cn1ccc2cc(-c3csc(N4CCC(C(N)=O)CC4)n3)ccc21	inactive
O=[N+]([O-])c1cc(C(F)(F)F)ccc1N1CCN(C(=S)Nc2cc(Cl)ccn2)CC1	inactive
NC(=O)C1CCN(c2ncnc(-c3ccc4c(c3)OCCCO4)n2)CC1	inactive
O=C(c1ccccc1O)N(Cc1ccco1)Cc1cccs1	inactive
Cc1csc(CNc2ncnc3ccc(-c4ccc(C(C)O)o4)cc23)n1 (configuration not stated)	inactive
N#Cc1c(-c2cccs2)no[n+]1[O-]	inactive
